Assay results taken from PubChem BioAssay (NCI).
This is part of a sample that, as a whole, favours compounds with a hit. Of some 79,000 tested, about 15% had one in any assay. Calls of active or inactive are those of the source. No stated cut-off is given here; in the data, active means growth inhibition above about 70%; inactive means the rest.

Key:
[1] = NCI Yeast Anticancer Drug Screen. Data for the rad50 strain (AID 155);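 further: 0% = growth of vehicle-only cultures of the same strain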; conditions: S. cerevisiae rad50 strain growth inhibition; at 50.0 µM; active compounds read high
Outline: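 A DNA repair-deficient yeast mutant serves as the test organism; compound-induced growth inhibition is calculated against vehicle-treated cells.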

[2] = NCI Yeast Anticancer Drug Screen. Data for the mec2-1 strain (AID 157); conditions: S. cerevisiae mec2-1 strain, at 50.0 µM, active compounds read high
Outline: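 Readout is yeast growth inhibition, normalised to vehicle-treated controls, in the mec2-1 strain exposed to compound.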

[3] = NCI Yeast Anticancer Drug Screen. Data for the sgs1 mgt1 strain (AID 161);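 further: 0% = growth of cultures given vehicle only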; conditions: S. cerevisiae sgs1 mgt1 strain, at 50.0 µM, active compounds read high
Outline: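 This yeast growth screen uses a strain with defined DNA-repair lesions; compound-treated growth is compared with vehicle-treated growth.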

[4] = NCI Yeast Anticancer Drug Screen. Data for the cln2 rad14 strain (AID 165);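 further: 0% = growth equal to vehicle treated cultures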; conditions: S. cerevisiae cln2 rad14 strain, at 50.0 µM, active compounds read high
Outline: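 Relative to vehicle controls, growth inhibition of compound-treated cln2 rad14 yeast was recorded.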

[5] = NCI Yeast Anticancer Drug Screen. Data for the bub3 strain (AID 167); conditions: S. cerevisiae bub3 mutant strain, at 50.0 µM, active compounds read high
Outline: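 Inhibition values come from growth of compound-treated mutant yeast normalised to vehicle-treated controls.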

[6] = NCI Yeast Anticancer Drug Screen. Data for the mlh1 rad18 strain (AID 175); conditions: S. cerevisiae mlh1 rad18 strain growth inhibition; at 50.0 µM; active compounds read high
Outline: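 Test agents were incubated with a yeast strain of defined genotype (DNA damage repair defect). Inhibition of growth was derived by comparison with vehicle-exposed cultures.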

Measured: growth inhibition

O=C1CCCC2=C1CC1=C(CCCC1=O)N2c1ccccc1
inactive: [1] -28.5% | [2] -20.9% | [3] 8.7% | [4] -0.75% | [5] 12.6% | [6] 12.6%

Clc1ccc(Cl)c(N=Nc2cc3c4c(c2)CCN4CCC3)c1
inactive: [1] -34% | [2] -35.1% | [3] -15.2% | [4] -16.3% | [5] -10.8% | [6] -18.8%

Cc1cn(C2CC(C)N(CCO)O2)c(=O)[nH]c1=O (configuration not stated)
inactive: [1] -8.1% | [2] -1.35% | [3] -16.8% | [4] -11.6% | [5] -14.9% | [6] -74.2%

Cn1c(C2CCc3cc(O)ccc3C2)cccc1=O (configuration not stated)
inactive: [1] -26.8% | [2] 13.1% | [3] -4.25% | [4] -19.6% | [5] 14.7% | [6] -4.35%

Cc1cc(O)c(C(c2c(O)cc(C)c(Cl)c2C)C(Cl)(Cl)Cl)c(C)c1Cl
inactive: [1] 26.1% | [2] 21.9% | [3] 30.9% | [4] 39.6% | [5] 20.6% | [6] 18.2%

COC1CC(NC(=O)C(F)(F)F)C(O)C(CNC(=O)C(F)(F)F)O1 (configuration not stated)
inactive: [1] -32.5% | [2] 17.2% | [3] -3.55% | [4] -14% | [5] 16.1% | [6] 19.4%

COc1cc(O)c2c(c1)C(=O)c1cc3c(c(O)c1C2=O)CC(OC)C(C)(O)C3O (configuration not stated)
active: [1] 90.5% | [2] 91.3% | [3] 91.8% | [4] 88.5% | [5] 91.8% | [6] 91.2%

Cc1ccc(NC(=O)CC/C(CC(=O)C(C)(C)C)=N\Nc2ccc([N+](=O)[O-])cc2[N+](=O)[O-])cc1C
inactive: [1] 18.6% | [2] -3.55% | [3] -11.7% | [4] 4% | [5] 7.8% | [6] -18.3%

Clc1nc(Sc2ccc(Br)cc2)c(Cl)c(Sc2ccc(Br)cc2)n1
inactive: [1] -18.9% | [2] -2.3% | [3] 8.05% | [4] -0.8% | [5] 1.5% | [6] -17.6%

NC(=O)c1ccc(=S)[nH]c1
inactive: [1] -8% | [2] -12.7% | [3] -7.55% | [4] -27.1% | [5] -6.1% | [6] 14.7%

Cc1nc(=S)c2cnn(-c3ccccc3)c2[nH]1
inactive: [1] -15.4% | [2] -21.2% | [3] -3.9% | [4] -57.2% | [5] -27.1% | [6] -0.6%

CCCCCCCCNC(C(=O)c1ccccc1)c1ccccc1 (configuration not stated)
inactive: [1] 10.1% | [2] 11.7% | [3] 16% | [4] 14% | [5] 14.2% | [6] 26.8%

N#C/C(=C/C=C/c1ccco1)C(N)=O
inactive: [1] 9.9% | [2] 1.65% | [3] 15.6% | [4] 10.6% | [5] -6.25% | [6] 13.4%

N#CC1C=Cc2ccccc2N1C(=O)Oc1ccccc1 (configuration not stated)
inactive: [1] 1.5% | [2] 14.3% | [3] 10.6% | [4] 18.6% | [5] -7.8% | [6] 16.6%

CCCCCC(CN(C)C)C(=O)CC(SCC)c1ccc(Cl)c(Cl)c1 (configuration not stated)
active: [1] 99.5% | [2] 99.5% | [3] 99.5% | [4] 99.5% | [5] 99.2% | [6] 99.3%

CC(=O)OC(=O)C(=O)C(F)C(O)C(C)C (configuration not stated)
inactive: [1] -16.6% | [2] -13.9% | [3] -14.2% | [4] -10.4% | [5] -13.4% | [6] 7.45%

CC1(C)C([N+](C)(C)C)CS1(=O)=O (configuration not stated)
inactive: [1] 1.9% | [2] -18.9% | [3] -13.8% | [4] -11.1% | [5] 9.65% | [6] -6.45%

COc1ccc2c(c1)C1(C)CCCC(C)(C(N)=O)C1CC2 (configuration not stated)
inactive: [1] 0.1% | [2] -15.8% | [3] -8.05% | [4] 8.95% | [5] -12.2% | [6] -24.7%

N=C1N=Nc2nc(C(C(=O)c3cccs3)c3nc4n(c3O)C(=N)N=N4)c(O)n21 (configuration not stated)
inactive: [1] -5.1% | [2] 17.1% | [3] -1.25% | [4] -15.3% | [5] 1.7% | [6] -12.3%

Cc1ccccc1C1OC(=O)c2ccc3ccccc3c21 (configuration not stated)
inactive: [1] 10.6% | [2] 1.8% | [3] 14.4% | [4] 7.95% | [5] 1.45% | [6] 6.55%

CCCNC(=O)C1C(=O)C(=O)N(CCC)C1=O (configuration not stated)
inactive: [1] 7.8% | [2] 4.45% | [3] 4.1% | [4] -4.5% | [5] -3.9% | [6] 4.05%

CCCCCCCCCCCCNC
inactive: [1] 38.2% | [2] 30.4% | [3] 61.9% | [4] 30.6% | [5] 62.6% | [6] 44.9%

C/C(=N/O)c1c[n+]([O-])ccn1
inactive: [1] -3.9% | [2] -3.15% | [3] -7.9% | [4] -31.2% | [5] 4.7% | [6] -0.5%

CC(=O)c1ccc(OCc2ccccc2)cc1OCc1ccccc1
inactive: [1] 7% | [2] 4.5% | [3] -9.8% | [4] 11.7% | [5] 4.8% | [6] -18.6%

Clc1ccc(-n2ncc3c2-c2ccccc2CCC3)cc1
inactive: [1] 31.4% | [2] -6.5% | [3] 3.5% | [4] 4.85% | [5] 48.2% | [6] 34.3%

CN1CCN(C(=S)N(C)C(=O)c2ccc(Cl)cc2)CC1
inactive: [1] 13.3% | [2] -20.1% | [3] -20.3% | [4] 19.1% | [5] -22.9% | [6] -9.65%

Nc1cc2c(cc1Br)-c1cc(Cl)c(Cl)cc1C2=O
inactive: [1] -5.75% | [2] -13.8% | [3] -7.15% | [4] -23.1% | [5] -2.1% | [6] -11.5%

CCC(C1=CCCCC1)c1nc2c([nH]1)c(=O)n(C)c(=O)n2C (configuration not stated)
inactive: [1] 7.95% | [2] 8.5% | [3] 23.6% | [4] 8.65% | [5] 17.6% | [6] 45.5%

Nc1cc(=O)[nH]c(N2CCN(c3ccccc3)CC2)n1
inactive: [1] 1.15% | [2] -4.9% | [3] -14.3% | [4] 6.15% | [5] 6.15% | [6] 12.4%

COC(=O)/C(C#N)=C\N1CCNC1=S
inactive: [1] -54.8% | [2] -62.8% | [3] -35.9% | [4] -15.9% | [5] -10.4% | [6] -19.5%

Cc1ccc(O)c2occ(C)c12
inactive: [1] 17.7% | [2] 12.1% | [3] 10.5% | [4] 36.9% | [5] -2.8% | [6] 39.5%

Cn1c(=O)c2c(nc(OC3CCCCC3)n2C)n(C)c1=O
inactive: [1] 14.1% | [2] -1.3% | [3] 29.4% | [4] 26.1% | [5] 57.5% | [6] -2.95%

O=c1[nH]cnc2c(COCCO)c[nH]c12
inactive: [1] -18.6% | [2] 2.8% | [3] -19.5% | [4] -3.95% | [5] -34.3% | [6] -20.9%

COC(CCC#N)c1ccc(Cl)cc1 (configuration not stated)
inactive: [1] -31.9% | [2] -20.6% | [3] -26.6% | [4] 1.7% | [5] -31.9% | [6] -26.6%

CC(=O)C1C(=O)C(=O)N(Cc2ccccc2)C1=O (configuration not stated)
inactive: [1] -20.4% | [2] -13.8% | [3] -27.4% | [4] -19.3% | [5] -7.4% | [6] -19.6%

CC1CCCCN1P(N1CCCCC1C)N1CCCCC1C (configuration not stated)
inactive: [1] 36.4% | [2] 20.4% | [3] 29% | [4] 25.6% | [5] 23.4% | [6] 33.5%

CCC(=O)Oc1ccc[nH]c1=O
inactive: [1] 1.8% | [2] 21.2% | [3] 4.95% | [4] 24.6% | [5] 9.95% | [6] 14.2%

CC(=O)OC1CCC2(C)C(CCC3C2CCC2(C)C(C(C)=O)CCC32)C1 (configuration not stated)
inactive: [1] 4.25% | [2] -9.05% | [3] 2.35% | [4] -11.9% | [5] 10.4% | [6] 14.9%

C/C=C/C=C/c1nc(C#N)c(N)o1
inactive: [1] -7.6% | [2] -2.2% | [3] 1.55% | [4] 12.7% | [5] 15.3% | [6] -3.55%

CC(C)(C)n1nnnc1N
inactive: [1] -8.55% | [2] -7.55% | [3] 6% | [4] -0.05% | [5] 11.1% | [6] -20.9%

CC(=O)OCC1OC(n2c3c(cc(C#N)c2=S)CCCCC3)C(OC(C)=O)C(OC(C)=O)C1OC(C)=O (configuration not stated)
inactive: [1] 27.1% | [2] -1.7% | [3] 3.1% | [4] -32.9% | [5] -0.8% | [6] -7.1%

COC(=O)c1ccc(/C=C(\c2ccc([N+](=O)[O-])o2)S(=O)(=O)c2ccc(NC(C)=O)cc2)o1
inactive: [2] 66% | [5] 34.8%
active: [1] 84.7% | [3] 90.8% | [4] 71.7% | [6] 88.5%
